Hits are enriched below; roughly 14% of the tested compounds scored in any of these assays.
Sm TGR inh = qHTS Assay for the Inhibitors of Schistosoma Mansoni Peroxiredoxins; Potency, µM (series often up to 114 µM), for inactives: at the highest dose activity change, negative = inhibition, most hits filed as inhibitors; AID 485364, 2010; purified TGR, DTNB reduction, TNB absorbance 405 nm; Schistosoma mansoni thioredoxin glutathione reductase (TGR), Q962Y6; hit rate 3% among 360,000; note: potency is the fitted concentration of half-maximal effect; nearly all actives have a fitted effect of over 60% in size
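TGR 20 nM + NADPH 100 uM (dispensed conc.), cpd preinc 15 min RT; start with NADPH (500 uM addition) then DTNB (15 mM addition). Kinetic TNB absorbance, 405 nm filter. Four-parameter Hill fit across titration.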
HCMV antiviral = qHTS Assay for inhibitors of the human cytomegalovirus (HCMV) | hit rate 4.5% among 410,000 | activity change, negative = inhibition, % at 57.5 µM | AID 1259415, 2018 | HFF cells, HCMV-luciferase reporter, 72 h; stronger effect = lower value; in the data active = activity change below about -60%; inconclusive = no clear call, values can overlap the other calls; inactive = above about -39%
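After 16 h attachment at 37C, HFF cells received test compound and HCMV-luciferase (1 PFU/cell); reporter luminescence read 72 h later, data normalized against buffer-only and known inhibitor Salinomycin.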
Giardia FBPA inh = qHTS Assay for Inhibitors of Fructose-1,6-bisphosphate Aldolase from Giardia Lamblia; hit rate 0.71% among 290,000; Potency, µM (titrated, usually from 59.6 µM), inactives show top-dose activity, negative = inhibition, most hits filed as inhibitors; purified Giardia FBPA; note: potency is the fitted concentration of half-maximal effect; nearly all actives have a fitted effect of over 55% in size
Target sequence (A8B2U2 whole entry, looked up): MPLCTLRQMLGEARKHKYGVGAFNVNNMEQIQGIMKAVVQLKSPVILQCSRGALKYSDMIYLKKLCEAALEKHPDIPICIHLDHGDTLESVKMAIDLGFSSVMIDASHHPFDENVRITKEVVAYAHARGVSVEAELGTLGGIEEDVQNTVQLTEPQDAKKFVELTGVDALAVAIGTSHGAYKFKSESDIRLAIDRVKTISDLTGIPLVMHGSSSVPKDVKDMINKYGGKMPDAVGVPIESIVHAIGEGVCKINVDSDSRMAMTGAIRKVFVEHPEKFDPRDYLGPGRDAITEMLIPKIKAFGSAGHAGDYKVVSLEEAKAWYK
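40 nM FBPA preincubated 10 min at RT with compound (up to 57.5 uM final), then substrate plus GAPDH/TPI/NAD/arsenate coupling and diaphorase/resazurin added. Fluorescence read after 20 min at RT, 525/598 nm.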
Pf growth 96h = Primary qHTS for delayed death inhibitors of the malarial parasite plastid, 96 hour incubation. Potency, µM (series often up to 28.7 µM), for inactives: top-dose activity change, negative = inhibition, most hits filed as inhibitors. hit rate 6.9% among 320,000. AID 504834, 2011. P. falciparum luciferase reporter growth, 96 h; note: potency is the fitted concentration of half-maximal effect
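Readout is luminescence from an integrated firefly luciferase in P. falciparum. Red cells, 2% hematocrit and 0.05% parasitemia final, were cultured with compound through two parasite generations (96 hours) at 37 C, 5% CO2.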
Pf growth 48h = Primary qHTS for delayed death inhibitors of the malarial parasite plastid, 48 hour incubation | P. falciparum luciferase growth in erythrocytes, 48 h | Potency, µM (doses to about 28.7 µM), for inactives: at the highest dose activity change, negative = inhibition, usual class: inhibitors | hit rate 5.9% among 310,000; note: potency is the fitted concentration of half-maximal effect
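Compounds are pin-transferred into medium, infected erythrocytes (2% hematocrit, 0.1% parasitemia final) are added, and plates sit one parasite generation at 37 C in 5% CO2. Detection reagent is then added and luminescence measured.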
* hit, by the source's call; [ ] = remark or other dose. Unless noted, calls come from the whole dose curve; as a rule, active = well fitted curve in the direction sought with a large enough effect; inconclusive = small, poorly fitted or top-dose-only effect, or another doubt; inactive = no such curve, though single readings can be large; an effect the other way counts as inactive or inconclusive. % is set by controls: 0 for no effect and ±100 for the full control effect.

`C[C@@H]1CN(C(=O)c2nc3ccc(Cl)cn3c2CN(C)CCc2cnn(C)c2)C[C@H](C)O1` gave Sm TGR inh -25%, HCMV antiviral 17, Giardia FBPA inh -16%, Pf growth 96h 44% and Pf growth 48h -3%.
For CCn1c(CN2CCN(C(c3ccccc3)c3ccccc3)CC2)nc2c1c(=O)n(C)c(=O)n2C the results were Sm TGR inh inconclusive, Giardia FBPA inh 9% and Pf growth 96h 3.3µM*.
`C#CCOCCOCCOCCNc1nc(N2CCN(C(=O)CCCCCCCCCCNC(=O)[C@H](CO)n3cc(CCCSC)nn3)CC2)nc(N2CCN(C(=O)CCCCCCCCCCNC(=O)[C@H](CCCCN)n3cc(C[C@@H](C)CC)nn3)CC2)n1` gave Sm TGR inh -1%, Pf growth 96h 1.9µM* and Pf growth 48h 1.3µM*.
CC(C)OCCCNC1=C(Cl)C(=O)c2ccccc2C1=O was read as Sm TGR inh 21%, HCMV antiviral inconclusive, Giardia FBPA inh 0%, Pf growth 96h 4.1µM* and Pf growth 48h 2.9µM*.
For COC(=O)[C@@H]1Cc2c([nH]c3ccccc23)C(C)(C)N1C(=O)CCl the results were Sm TGR inh 32µM*, HCMV antiviral -99*, Giardia FBPA inh 0%, Pf growth 96h inconclusive and Pf growth 48h 12µM*.
Screening O=C(COc1ccc(F)cc1Cl)Nc1cc(S(=O)(=O)N2CCOCC2)ccc1N1CCCCC1 returned Sm TGR inh -7%, HCMV antiviral -20, Giardia FBPA inh 8%, Pf growth 96h 2.1µM* and Pf growth 48h 4.1µM*.
For CC1CCCN(c2sc(S(C)(=O)=O)nc2S(=O)(=O)c2ccc(Cl)cc2)C1 (centres undefined) the results were Sm TGR inh -21%, HCMV antiviral -30, Pf growth 96h 13µM* and Pf growth 48h inconclusive.
Screening CN(C(=O)CSc1nc2ccccc2n1CC(=O)N(C)C1CCCCC1)c1ccccc1 returned Sm TGR inh -2% and HCMV antiviral -9.
Cc1ccc(N2CCN(C(=O)c3c(C)oc4nc(C)nc(N5CCCC5)c34)CC2)c(C)c1 was read as Sm TGR inh 28% and HCMV antiviral 10.
Screening C[C@@H]1CN(S(=O)(=O)C(C)(C)C)[C@H](CCO)/C1=C\CCO returned HCMV antiviral 16.
Screening COc1ccc(-n2nc3c(N4CCC(C(=O)NCCc5ccccc5C)CC4)nnc(C)c3c2C)cc1 returned Sm TGR inh 1%, Pf growth 96h -1% and Pf growth 48h -11%.
For Cc1cc(C)c(C#N)c(SCc2cn3ccccc3n2)n1 the results were Sm TGR inh 3%, HCMV antiviral -77*, Giardia FBPA inh -23%, Pf growth 96h inconclusive and Pf growth 48h 15%.
For CCn1cc(C(=O)NC(C)CCc2ccccc2)c(=O)c2cc(S(=O)(=O)N(C)C)ccc21 (centres undefined) the results were Sm TGR inh 8%, HCMV antiviral -21, Giardia FBPA inh 7%, Pf growth 96h 43% and Pf growth 48h 6.6µM*.
Cc1cc(=O)[nH]c(N/N=C/c2ccc(OC(=O)c3cccnc3)cc2)n1 was read as Sm TGR inh -4%, HCMV antiviral -65*, Giardia FBPA inh 0%, Pf growth 96h 38% and Pf growth 48h 6%.
Screening N#C/C(=N\Nc1ccc(S(=O)(=O)N2CCOCC2)cc1)C(N)=S returned Sm TGR inh 1%, HCMV antiviral 0, Giardia FBPA inh inconclusive, Pf growth 96h inconclusive and Pf growth 48h 15µM*.
`Cc1ccc(S(=O)(=O)c2cc3c(=O)n4cccc(C)c4nc3n(Cc3ccncc3)c2=N)cc1` gave Sm TGR inh 0%, Pf growth 96h inconclusive and Pf growth 48h inconclusive.
`CCN1CCN(c2cc(-c3ccccc3)nc3cc(-c4cccc(F)c4)nn23)CC1` gave Sm TGR inh 2%, HCMV antiviral 8, Giardia FBPA inh -2%, Pf growth 96h 12µM* and Pf growth 48h inconclusive.
For Cc1oc(-c2cccc(Cl)c2)nc1CS(=O)(=O)CC(=O)NC1CC1 the results were Sm TGR inh 40µM*, HCMV antiviral -18, Giardia FBPA inh 15%, Pf growth 96h inconclusive and Pf growth 48h 27%.
COc1ccc(NC(=O)COC(=O)/C=C/C(=O)OCC(=O)Nc2ccc(OC)c(Cl)c2)cc1Cl was read as Sm TGR inh inconclusive, HCMV antiviral -20, Giardia FBPA inh 0%, Pf growth 96h 1% and Pf growth 48h 23%.
For Cc1ccc(NS(=O)(=O)c2cc3c4c(c2)CC(=O)N4CCC3)cc1C the results were Sm TGR inh 4%, HCMV antiviral inconclusive, Pf growth 96h -15% and Pf growth 48h 10µM*.
`O=C1CC(c2ccco2)CC2=C1C=Nc1ccccc1N2` (centres undefined) gave Sm TGR inh 40µM*, HCMV antiviral inconclusive, Giardia FBPA inh 0% and Pf growth 48h 0%.
For COc1cccc(NS(=O)(=O)c2ccc3[nH]cc(C(=O)NCCN4CCOCC4)c(=O)c3c2)c1 the results were Sm TGR inh -4%, HCMV antiviral -6, Giardia FBPA inh -2%, Pf growth 96h 7% and Pf growth 48h 13µM*.
O=C(NC1CCCCC1)C(c1cccnc1)N(CCc1ccccc1)C(=O)Cc1cccs1 (centres undefined) was read as Sm TGR inh -5%, HCMV antiviral inconclusive, Giardia FBPA inh 0%, Pf growth 96h 21% and Pf growth 48h 13µM*.
Screening O=C(c1ccccc1F)N1C[C@@H]2[C@H](c3ccccc31)[C@H](CO)N2C(=O)c1ccccc1 returned HCMV antiviral -5.
COc1ccc(S(=O)(=O)N2CCCCC2)cc1NC(=O)c1ccc(N2CCCC2=O)cc1 was read as Sm TGR inh -4%, HCMV antiviral -39, Pf growth 96h inconclusive and Pf growth 48h 9.3µM*.
O=C(/C=C/c1ccccc1)OCc1ccccc1 was read as Pf growth 96h 22% and Pf growth 48h 15%.
`Cc1ccnc(NC(=O)c2ccc(S(=O)(=O)N3CCC(C)CC3)cc2)c1` gave Sm TGR inh 2%, HCMV antiviral 5, Pf growth 96h 19% and Pf growth 48h 14%.
O=C(CO)[C@@H](O)C(O)[C@@H](O)CO (some centres undefined) was read as Giardia FBPA inh 3%.
COc1ccc(C(CCNCc2ccc(N(C)C)cc2)c2ccccc2)cc1 (centres undefined) was read as Sm TGR inh -17%, HCMV antiviral 6, Giardia FBPA inh 8%, Pf growth 96h inconclusive and Pf growth 48h 15µM*.
Cc1ccc(S(=O)(=O)Nc2ccc3nc(N)sc3c2)cc1 was read as Sm TGR inh 4%, HCMV antiviral -89*, Giardia FBPA inh 7% and Pf growth 48h -12%.
`COc1ccc2c3n(nc2c1)C(C)CN=C3c1ccc(Cl)cc1` (centres undefined) gave HCMV antiviral 35.

Screening data deposited in PubChem by National Center for Advancing Translational Sciences (NCATS).
